Laboratory results as given in the supplement of paper PMC6555819.

Tests used:
Experiment in all cases: PBM binding z-score (relative to random genomic background probes); higher = stronger binding; sequences stand for … in GC…GCGATTGACAGCGTAGAATGAAGG
[1] = system: RARb homodimer (NR concentration 270 nM)
Procedure, shortened: (§1)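 Binding z-scores take random background probes as their reference. They come from custom Agilent 4×180K protein-binding microarrays incubated 1 h with ligand-free nuclear receptor dimers, with antibodies against each partner (one per run) detecting binding. Scanned fluorescence was regression-normalized.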

[2] = system: RARg:RXRa (NR concentration 270 nM, RXRa partner concentration 90 nM)
Procedure, shortened: as §1

[3] = system: RARg homodimer (NR concentration 270 nM)
Procedure, shortened: as §1

[4] = system: RXRa DBDmut IVT, anti-RXR (DBD mutation: RXRa K156A/R161A, NR concentration 90 nM)
Procedure, shortened: as §1

[5] = system: RXRa homodimer (NR concentration 180 nM)
Procedure, shortened: as §1

[6] = system: THRa:RXRa (NR concentration 90 nM, RXRa partner concentration 90 nM)
Procedure, shortened: as §1

[7] = system: THRa homodimer (NR concentration 90 nM)
Procedure, shortened: as §1

[8] = system: VDR:RXRa (NR concentration 270 nM, RXRa partner concentration 90 nM)
Procedure, shortened: as §1

[9] = system: VDR homodimer (NR concentration 270 nM)
Procedure, shortened: as §1

Question: Which results are given for GCTGCTAGGTCGACTGATGGTCAGCTAAAGCTCG?
Answer: PBM binding z-score [1]: 0.638; PBM binding z-score [2]: 1.2; PBM binding z-score [3]: 0.89; PBM binding z-score [4]: 0.38; PBM binding z-score [5]: 0.265; PBM binding z-score [6]: 0.35; PBM binding z-score [7]: -0.82; PBM binding z-score [8]: -0.493; PBM binding z-score [9]: -1

Question: With TAGCCTAGGTCCTTCAGGGGCCAGTATAGAAAGC as the sequence, how does the PBM binding z-score [1] read?
Answer: The PBM binding z-score was 0.357.

Question: What about the PBM binding z-score [2] of the same sequence?
Answer: The PBM binding z-score was 0.825.

Question: And the PBM binding z-score [3]?
Answer: Its PBM binding z-score is 0.108.

Question: And the PBM binding z-score [4]?
Answer: The PBM binding z-score was -1.03.

Question: What about the PBM binding z-score [5] of the same sequence?
Answer: The PBM binding z-score was -0.259.

Question: What about the PBM binding z-score [6] of the same sequence?
Answer: Its PBM binding z-score is 0.402.

Question: And the PBM binding z-score [7]?
Answer: Its PBM binding z-score is -0.799.

Question: And the PBM binding z-score [8]?
Answer: The PBM binding z-score was -0.708.

Question: What about the PBM binding z-score [9] of the same sequence?
Answer: The PBM binding z-score was -0.422.

Question: For CGTCCAAGCTCAGCAGGTCAGTGAAAGCGACGTG, which PBM binding z-score [1] is on record?
Answer: Its PBM binding z-score is 1.73.

Question: And the PBM binding z-score [2]?
Answer: Its PBM binding z-score is 0.644.

Question: And the PBM binding z-score [3]?
Answer: Its PBM binding z-score is 1.1.

Question: What about the PBM binding z-score [4] of the same sequence?
Answer: Its PBM binding z-score is -0.071.

Question: And the PBM binding z-score [5]?
Answer: The PBM binding z-score was 0.158.

Question: What about the PBM binding z-score [6] of the same sequence?
Answer: The PBM binding z-score was 0.642.

Question: What about the PBM binding z-score [7] of the same sequence?
Answer: Its PBM binding z-score is -0.345.

Question: What about the PBM binding z-score [8] of the same sequence?
Answer: The PBM binding z-score was -0.352.

Question: And the PBM binding z-score [9]?
Answer: The PBM binding z-score was -0.808.

Question: How did the PBM binding z-score [1] turn out when ATATGTAGGTTACCGGGTCATTCAGTTTGCGCAT was run?
Answer: The PBM binding z-score was 3.18.

Question: And the PBM binding z-score [2]?
Answer: The PBM binding z-score was 3.85.

Question: And the PBM binding z-score [3]?
Answer: The PBM binding z-score was 2.52.

Question: What about the PBM binding z-score [4] of the same sequence?
Answer: The PBM binding z-score was 1.45.

Question: And the PBM binding z-score [5]?
Answer: The PBM binding z-score was 4.15.

Question: And the PBM binding z-score [6]?
Answer: Its PBM binding z-score is 3.37.

Question: What about the PBM binding z-score [7] of the same sequence?
Answer: The PBM binding z-score was 2.38.

Question: And the PBM binding z-score [8]?
Answer: Its PBM binding z-score is 5.56.

Question: What about the PBM binding z-score [9] of the same sequence?
Answer: Its PBM binding z-score is 4.17.

Question: CTATGTAGGTTAAGGCGGTCATTCAGTTTGAAAG was tested. Which PBM binding z-score [1] did it give?
Answer: Its PBM binding z-score is 1.65.

Question: What about the PBM binding z-score [2] of the same sequence?
Answer: Its PBM binding z-score is 1.31.

Question: And the PBM binding z-score [3]?
Answer: Its PBM binding z-score is 1.44.

Question: And the PBM binding z-score [4]?
Answer: Its PBM binding z-score is 0.518.

Question: And the PBM binding z-score [5]?
Answer: Its PBM binding z-score is 0.704.

Question: And the PBM binding z-score [6]?
Answer: Its PBM binding z-score is 0.878.

Question: And the PBM binding z-score [7]?
Answer: The PBM binding z-score was -0.0284.

Question: And the PBM binding z-score [8]?
Answer: The PBM binding z-score was 3.84.

Question: And the PBM binding z-score [9]?
Answer: The PBM binding z-score was 0.465.

Question: Which results are given for CGAACTAGGTCAAAGGACAGTGAGAGGCGACGTA?
Answer: PBM binding z-score [1]: 3.04; PBM binding z-score [2]: 3.93; PBM binding z-score [3]: 4.52; PBM binding z-score [4]: 1.67; PBM binding z-score [5]: 3.04; PBM binding z-score [6]: 2.62; PBM binding z-score [7]: 0.63; PBM binding z-score [8]: 1.19; PBM binding z-score [9]: 0.723

Question: What does the source list for GATTCAGGGTCAGCTAGAGGCCAGAGTATGGAAA?
Answer: PBM binding z-score [1]: 3.87; PBM binding z-score [2]: 7; PBM binding z-score [3]: 5.09; PBM binding z-score [4]: 1.93; PBM binding z-score [5]: 4.72; PBM binding z-score [6]: 3.52; PBM binding z-score [7]: 1.01; PBM binding z-score [8]: 4.09; PBM binding z-score [9]: 0.938

Question: With CTATCTAGGTTAAGGGGGTCATTCAGTTTGAAAG as the sequence, how does the PBM binding z-score [1] read?
Answer: Its PBM binding z-score is 3.94.

Question: What about the PBM binding z-score [2] of the same sequence?
Answer: The PBM binding z-score was 5.18.

Question: And the PBM binding z-score [3]?
Answer: The PBM binding z-score was 4.36.

Question: And the PBM binding z-score [4]?
Answer: The PBM binding z-score was 2.55.

Question: And the PBM binding z-score [5]?
Answer: The PBM binding z-score was 5.74.

Question: And the PBM binding z-score [6]?
Answer: The PBM binding z-score was 3.91.

Question: What about the PBM binding z-score [7] of the same sequence?
Answer: The PBM binding z-score was 2.14.

Question: And the PBM binding z-score [8]?
Answer: The PBM binding z-score was 7.51.

Question: What about the PBM binding z-score [9] of the same sequence?
Answer: The PBM binding z-score was 7.21.

Question: What does the source list for CGAACTAGGTCACCAGGACAGTGAGGAGGTTGGA?
Answer: PBM binding z-score [1]: 3.41; PBM binding z-score [2]: 4.5; PBM binding z-score [3]: 5.36; PBM binding z-score [4]: 1.05; PBM binding z-score [5]: 3.49; PBM binding z-score [6]: 3.34; PBM binding z-score [7]: 1.7; PBM binding z-score [8]: 1.83; PBM binding z-score [9]: 0.667

Question: What does the source list for CCGAGTAGGTTACGAGGTGGCATTCAGTGCGAAT?
Answer: PBM binding z-score [1]: 0.473; PBM binding z-score [2]: 0.479; PBM binding z-score [3]: 0.466; PBM binding z-score [4]: 0.226; PBM binding z-score [5]: 0.697; PBM binding z-score [6]: 0.837; PBM binding z-score [7]: -0.2; PBM binding z-score [8]: 0.516; PBM binding z-score [9]: 0.0157

Question: Which results are given for AATACAGGGTCACTAGGCCAGAGTGGGTACGAAT?
Answer: PBM binding z-score [1]: 3.17; PBM binding z-score [2]: 5.09; PBM binding z-score [3]: 4.79; PBM binding z-score [4]: 2.59; PBM binding z-score [5]: 5.4; PBM binding z-score [6]: 3.29; PBM binding z-score [7]: 1.4; PBM binding z-score [8]: 3.97; PBM binding z-score [9]: 3.06

Question: CTATGTAGGTTGAGGGGGTCATTCAGTTTGAAAG was tested. Which PBM binding z-score [1] did it give?
Answer: The PBM binding z-score was 3.8.

Question: And the PBM binding z-score [2]?
Answer: Its PBM binding z-score is 5.4.

Question: What about the PBM binding z-score [3] of the same sequence?
Answer: Its PBM binding z-score is 4.34.

Question: What about the PBM binding z-score [4] of the same sequence?
Answer: Its PBM binding z-score is 2.5.

Question: What about the PBM binding z-score [5] of the same sequence?
Answer: The PBM binding z-score was 5.59.

Question: And the PBM binding z-score [6]?
Answer: The PBM binding z-score was 4.05.

Question: And the PBM binding z-score [7]?
Answer: The PBM binding z-score was 3.08.

Question: What about the PBM binding z-score [8] of the same sequence?
Answer: Its PBM binding z-score is 7.

Question: What about the PBM binding z-score [9] of the same sequence?
Answer: Its PBM binding z-score is 6.14.

Question: For CCTCCAAGGTCATAGGAGGTCAGTGAAGACAGAT, which PBM binding z-score [1] is on record?
Answer: The PBM binding z-score was 5.33.

Question: What about the PBM binding z-score [2] of the same sequence?
Answer: Its PBM binding z-score is 6.72.

Question: What about the PBM binding z-score [3] of the same sequence?
Answer: The PBM binding z-score was 7.01.

Question: What about the PBM binding z-score [4] of the same sequence?
Answer: Its PBM binding z-score is 3.01.

Question: What about the PBM binding z-score [5] of the same sequence?
Answer: Its PBM binding z-score is 6.79.

Question: What about the PBM binding z-score [6] of the same sequence?
Answer: The PBM binding z-score was 5.36.

Question: And the PBM binding z-score [7]?
Answer: The PBM binding z-score was 3.1.

Question: And the PBM binding z-score [8]?
Answer: The PBM binding z-score was 6.6.

Question: And the PBM binding z-score [9]?
Answer: The PBM binding z-score was 4.12.

Question: Which results are given for ACTCGGAGGACAGAGGTCAGAGCTACGCCAGTGA?
Answer: PBM binding z-score [1]: 3.82; PBM binding z-score [2]: 4.6; PBM binding z-score [3]: 4.17; PBM binding z-score [4]: 0.707; PBM binding z-score [5]: 4.17; PBM binding z-score [6]: 3.03; PBM binding z-score [7]: 0.579; PBM binding z-score [8]: 2.99; PBM binding z-score [9]: 1.19

Question: Which PBM binding z-score [1] does the source give for CGAAGTAGGTCACCAGGACAGTGAAGAGGTTGGA here?
Answer: The PBM binding z-score was 3.32.

Question: What about the PBM binding z-score [2] of the same sequence?
Answer: Its PBM binding z-score is 4.39.

Question: What about the PBM binding z-score [3] of the same sequence?
Answer: The PBM binding z-score was 5.16.

Question: And the PBM binding z-score [4]?
Answer: The PBM binding z-score was 1.03.

Question: What about the PBM binding z-score [5] of the same sequence?
Answer: The PBM binding z-score was 3.57.

Question: What about the PBM binding z-score [6] of the same sequence?
Answer: Its PBM binding z-score is 2.85.

Question: And the PBM binding z-score [7]?
Answer: Its PBM binding z-score is 1.2.

Question: What about the PBM binding z-score [8] of the same sequence?
Answer: Its PBM binding z-score is 2.07.

Question: What about the PBM binding z-score [9] of the same sequence?
Answer: The PBM binding z-score was 0.581.

Question: For CGAACTAGGTCACCAGGGCAGTGAAGAGGTTGGA, which PBM binding z-score [1] is on record?
Answer: The PBM binding z-score was 3.62.

Question: And the PBM binding z-score [2]?
Answer: Its PBM binding z-score is 4.53.

Question: What about the PBM binding z-score [3] of the same sequence?
Answer: Its PBM binding z-score is 5.52.

Question: And the PBM binding z-score [4]?
Answer: Its PBM binding z-score is 1.03.

Question: And the PBM binding z-score [5]?
Answer: The PBM binding z-score was 3.26.

Question: What about the PBM binding z-score [6] of the same sequence?
Answer: The PBM binding z-score was 3.09.

Question: What about the PBM binding z-score [7] of the same sequence?
Answer: The PBM binding z-score was 1.39.

Question: And the PBM binding z-score [8]?
Answer: The PBM binding z-score was 2.32.

Question: And the PBM binding z-score [9]?
Answer: Its PBM binding z-score is 0.712.
